Hits are enriched below; roughly 4.6% of the tested compounds scored in any of these assays.
TRHR enhancer-1: qHTS for Small Molecule Agonists and Allosteric Enhancers of Human TRH Receptor: Primary Screen for Enhancers | hit rate 0.66% among 360,000 | AID 493056, 2011 | enhancement, % at 2 µM | TRHR cells, fluo-8 calcium fluorescence, EC20 TRH enhancement | Thyrotropin-releasing hormone receptor (Homo sapiens), P34981; in the data active = enhancement above about 30%; note: 0% is about no effect
Target sequence (P34981 whole entry, looked up): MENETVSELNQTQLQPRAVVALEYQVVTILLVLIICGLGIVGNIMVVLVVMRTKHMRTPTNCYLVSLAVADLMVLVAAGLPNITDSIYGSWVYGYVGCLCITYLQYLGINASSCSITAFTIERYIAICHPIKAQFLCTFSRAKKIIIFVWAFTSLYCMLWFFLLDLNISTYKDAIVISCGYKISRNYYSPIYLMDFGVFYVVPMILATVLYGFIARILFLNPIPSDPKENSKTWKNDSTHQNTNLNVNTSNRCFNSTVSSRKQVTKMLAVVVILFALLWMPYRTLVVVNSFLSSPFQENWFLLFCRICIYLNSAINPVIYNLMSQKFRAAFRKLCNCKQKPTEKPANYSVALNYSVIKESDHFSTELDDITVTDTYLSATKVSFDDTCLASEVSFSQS
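TRHR-expressing cells loaded with fluo-8 calcium dye were read kinetically (ex 480/em 530) during compound addition, then stimulated with an EC20 of TRH (10 nM final). Enhancement of the Gq-mediated intracellular calcium response was scored.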
TRHR agonist-1: qHTS for Small Molecule Agonists and Allosteric Enhancers of Human TRH Receptor: Primary Screen for Agonists | Thyrotropin-releasing hormone receptor (Homo sapiens), P34981 | TRHR cells, calcium flux fluo-8, FDSS agonist mode | activation, % at 2 µM | hit rate 0.18% among 360,000; in the data active = activation above about 30%; note: 0% is about no effect
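Read-out: compound-evoked intracellular calcium rise in TRHR cells, fluo-8 dye, kinetic FDSS fluorescence at 1 s/cycle following a 10-cycle baseline. Cells cultured overnight before dye loading (30 min–1.5 h, RT).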
D1 agonist: Allosteric Agonists of the Human D1 Dopamine Receptor: qHTS; D(1A) dopamine receptor (Homo sapiens), P21728; HEK293 T-REx D1 cells, calcium flux, agonist mode; activation, % at 2 µM; hit rate 1% among 360,000; in the data active = activation above about 30%; note: 0% is about no effect
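Inducible HEK293 T-REx D1 cells, force-coupled to calcium signalling, were plated at 4000 cells/well with tetracycline and held overnight at 30 C. After no-wash calcium dye loading, compound-evoked calcium rise over 180 s flagged agonists.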
D1 antag: Antagonist of Human D 1 Dopamine Receptor: qHTS. activity change, negative = inhibition, % at 10 µM. HEK293 TREx D1 cells, calcium flux, dopamine EC80; hits give low values. AID 504652, 2011. D(1A) dopamine receptor (Homo sapiens), P21728. hit rate 3.2% among 360,000; in the data active = activity change below about -30%; note: % is set by controls: 0 for no effect and ±100 for the full control effect
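After overnight tetracycline induction at 30 C, force-coupled D1 HEK293 cells took up a no-wash calcium dye at room temperature. Compounds were added and monitored 180 s, and the response to EC80 dopamine was then recorded.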
D1 potentiator: Potentiators of Human D1 Dopamine Receptor: qHTS | potentiation, % at 10 µM | HEK293 TREx D1 cells, calcium flux, dopamine EC20 potentiation | hit rate 0.036% among 360,000; in the data active = potentiation above about 30%; note: 0% is about no effect
TRHR enhancer-2: qHTS for Small Molecule Agonists and Allosteric Enhancers of Human TRH Receptor: Confirmation Screen for Enhancers | shares compounds with TRHR enhancer-1 | TRH receptor cell assay, enhancer confirmation qHTS | 970 tested, under 10 active | activity change, negative = inhibition, % at 46.1 µM | AID 493076, 2011;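 note: compound effect scored on response to added TRH at EC20 of 10 nM; 0% is about no effect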
TRHR agonist-2: qHTS for Small Molecule Agonists and Allosteric Enhancers of Human TRH Receptor: Confirmation Screen for Agonists | Potency, µM (titrated, usually from 46.1 µM), for the others: at the highest dose activation, usual class: activators | shares compounds with TRHR enhancer-1 | hit rate 8% among 970 | TRHR-expressing cells, agonist activation read-out; note: potency is the fitted concentration of half-maximal effect; 0% is about no effect; nearly all actives have a fitted effect of over 75% in size
Starred values were filed as active, the others as inactive. Unless noted, calls come from the whole dose curve; as a rule, active = well fitted curve in the direction sought with a large enough effect; inconclusive = small, poorly fitted or top-dose-only effect, or another doubt; inactive = no such curve, though single readings can be large; an effect the other way counts as inactive or inconclusive.

`C/C(=N/Nc1ccc([N+](=O)[O-])cc1)c1c[nH]c2ccccc12` gave TRHR enhancer-1 -0.4, TRHR agonist-1 34.9*, D1 agonist 83.5*, D1 antag -33.2*, D1 potentiator -7.9, TRHR enhancer-2 -4.4 and TRHR agonist-2 inconclusive.
`N#Cc1c(N)n(CCNC(=O)c2ccccc2)c2nc3ccccc3nc12` gave TRHR enhancer-1 4.0, TRHR agonist-1 27.7, D1 agonist 5.3, D1 antag -1.8, D1 potentiator 1.3, TRHR enhancer-2 -5.8 and TRHR agonist-2 -0.7%.
Screening COc1ccc(CN2C(=O)N(c3ccc(F)cc3)C(=O)C2CC(=O)Nc2cc(OC)cc(OC)c2)cc1 (stereo unspecified) returned TRHR enhancer-1 -2.4, TRHR agonist-1 0.1, D1 agonist 2.9, D1 antag -15.1 and D1 potentiator -3.4.
`CCCCn1nnnc1NCc1ccc(OC)c(OC)c1OC` gave TRHR enhancer-1 45.4*, TRHR agonist-1 0.3, D1 agonist 2.7, D1 antag 25.5, D1 potentiator 0.2, TRHR enhancer-2 -3.1 and TRHR agonist-2 1.5%.
Screening COc1ccc(N2CCN(CC(=O)N3c4ccccc4CC3C)CC2)cc1 (stereo unspecified) returned TRHR enhancer-1 41.3*, TRHR agonist-1 -0.2, D1 agonist 2.2, D1 antag 4.9, D1 potentiator -2.5, TRHR enhancer-2 inconclusive and TRHR agonist-2 1.0%.
CCc1cc(CN2CCOCC2)c(NC(=O)c2ccccc2)s1 was read as TRHR enhancer-1 63.7*, TRHR agonist-1 0.7, D1 agonist -0.2, D1 antag -12.2, D1 potentiator -3.1, TRHR enhancer-2 -7.6 and TRHR agonist-2 1.4%.
For COc1ccc(Cl)cc1NC(=O)Cn1cnc2sc(C)c(S(=O)(=O)N3CCN(c4ccccc4OC)CC3)c2c1=O the results were TRHR enhancer-1 0.0, TRHR agonist-1 0.1, D1 agonist 0.7, D1 antag 5.5 and D1 potentiator 1.2.
For Cc1ccc(C)c(N2C(=O)N(C)c3ccccc3S2(=O)=O)c1 the results were TRHR enhancer-1 0.0, TRHR agonist-1 -0.6, D1 agonist -0.4, D1 antag 27.1 and D1 potentiator -2.5.
Screening CNC(=O)CN(C)S(=O)(=O)c1ccc(OC)c(Cl)c1 returned TRHR enhancer-1 74.6*, TRHR agonist-1 -0.3, D1 agonist 0.5, D1 antag 3.4, D1 potentiator -2.1, TRHR enhancer-2 -4.0 and TRHR agonist-2 -0.7%.
Screening O=C(NC1CCCCC1)C(c1ccc2ncccc2c1)N(Cc1ccccc1)C(=O)c1cccs1 (stereo unspecified) returned TRHR enhancer-1 59.1*, TRHR agonist-1 0.7, D1 agonist 0.5, D1 antag 17.4, D1 potentiator 4.0, TRHR enhancer-2 -6.3 and TRHR agonist-2 1.0%.
For Clc1ccc(Oc2cnns2)cc1Cl the results were TRHR enhancer-1 44.3*, TRHR agonist-1 0.3, D1 agonist 4.4, D1 antag -3.6, D1 potentiator -7.8, TRHR enhancer-2 6.3 and TRHR agonist-2 0.9%.
Screening CCOc1ccc(NC(=O)CSc2oc(-c3ccco3)nc2S(=O)(=O)c2ccc(Cl)cc2)cc1 returned TRHR enhancer-1 5.0, TRHR agonist-1 -0.3, D1 agonist 24.6, D1 antag 3.3 and D1 potentiator 1.7.
Screening COc1ccccc1CNC(=O)C/C(C)=N/NC(=O)Cc1ccccc1 returned TRHR enhancer-1 41.0*, TRHR agonist-1 0.6, D1 agonist 1.6, D1 antag -6.8, D1 potentiator 4.2, TRHR enhancer-2 -3.6 and TRHR agonist-2 1.2%.
Screening Cc1cccc(OCCNS(=O)(=O)c2ccc(Cl)cc2)c1 returned TRHR enhancer-1 50.9*, TRHR agonist-1 1.1, D1 agonist 3.6, D1 antag -8.3, D1 potentiator 7.3, TRHR enhancer-2 4.2 and TRHR agonist-2 0.9%.
CC(C)CNc1cc(NC2CCCCC2)c2c3c(onc13)-c1ccccc1C2=O was read as TRHR enhancer-1 -1.5, TRHR agonist-1 0.1, D1 agonist 0.5, D1 antag -5.5 and D1 potentiator 2.8.
Screening O=C1/C(=C\c2ccc(O)cc2)SC(=S)N1c1cccnc1 returned TRHR enhancer-1 -2.4, TRHR agonist-1 36.2*, D1 agonist 66.0*, D1 antag -2.0, D1 potentiator -5.8, TRHR enhancer-2 -6.0 and TRHR agonist-2 inconclusive.
Screening Cc1ccccc1CNC(=O)C1CCCN(c2nnc(-n3c(C)ccc3C)s2)C1 (stereo unspecified) returned TRHR enhancer-1 -6.4, TRHR agonist-1 -0.6, D1 agonist -2.3, D1 antag -0.8 and D1 potentiator -1.9.
For NS(=O)(=O)c1ccc(NC(=O)CN2CCc3ccccc32)cc1 the results were TRHR enhancer-1 56.1*, TRHR agonist-1 0.2, D1 agonist 1.5, D1 antag -6.5, D1 potentiator 1.1, TRHR enhancer-2 -1.2 and TRHR agonist-2 -0.7%.
For CCC1(c2ccc(F)cc2)NC(=O)N(CC(=O)Nc2ccccc2C)C1=O (stereo unspecified) the results were TRHR enhancer-1 2.7, TRHR agonist-1 2.6, D1 agonist 22.8, D1 antag -6.0 and D1 potentiator -8.8.
CCOCCCNC(=O)c1cc(Sc2ccc(F)cc2)nc2ccccc12 was read as TRHR enhancer-1 48.8*, TRHR agonist-1 0.2, D1 agonist 3.9, D1 antag 4.2, D1 potentiator -3.5, TRHR enhancer-2 -6.9 and TRHR agonist-2 2.7%.
Cc1cc2c(s1)c1cnn(Cc3cccc(F)c3)c(=O)c1n2C was read as TRHR enhancer-1 -4.2, TRHR agonist-1 -1.3, D1 agonist -0.5, D1 antag 5.2 and D1 potentiator 1.1.
`O=C(C1CCC(=O)N(C2CCCC2)C1)N1CCC(Oc2cccc(F)c2)CC1` (stereo unspecified) gave TRHR enhancer-1 -0.2, TRHR agonist-1 0.5, D1 agonist 2.3, D1 antag 7.7 and D1 potentiator -4.8.
`CC(C)[C@H](NC(=O)c1c(F)cccc1F)C(=O)OCC(=O)NC(=O)NC1CCCC1` gave TRHR enhancer-1 55.4*, TRHR agonist-1 -0.5, D1 agonist 2.6, D1 antag 2.6, D1 potentiator 0.4, TRHR enhancer-2 -3.2 and TRHR agonist-2 -0.3%.
